Shown are actives, neighbours in structure and some others; about 4.1% of the full set was active somewhere.
697 NFkB inh: lowers PMA/ionomycin-induced NF-kB signal in 697 B cells. 697 B-cell NF-kB luciferase reporter, 16 h. inhibition, % at 4 µM. 330,000 tested, 0.33% active; in the data active = inhibition above about 35%
Jurkat NFkB inh: lowers PMA/ionomycin-induced NF-kB signal in Jurkat cells; PMA/ionomycin-induced NF-kB luciferase reporter, luminescence; inhibition, % at 4 µM; 330,000 tested, 0.53% active; AID 435003; in the data active = inhibition above about 50%
aSyn UTR inh: MLPCN primary screen, SNCA 5' untranslated region | alpha-synuclein 5'UTR reporter, inhibitor activity | inhibition, % (tested at 7.5 µM) | 300,000 tested, 0.82% active | AID 1813; in the data active = inhibition above about 60%; inconclusive = no clear call, values can overlap the other calls;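 also: H4 neuroglioblastoma cells stably carrying SNCA 5'UTR luciferase fusion; 0% = DMSO wells and 100% = positive control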
Mdm2-MdmX inh: inhibitors of human Mdm2/MdmX interaction; inhibition, % at 8 µM; 330,000 tested, 3% active; SaOS-2 split-luciferase Mdm2/MdmX complementation, luminescence; O15151+Q00987;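 active = inhibition of at least 50% at 8 µM in the primary screen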
Gli-Sufu antag: Gli-Sufu pathway antagonism | inhibition, % at 5 µM | AID 588413 | Sufu-KO-LIGHT fibroblasts, Gli luciferase reporter luminescence | 340,000 tested, 0.74% active;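 active = inhibition above about 55%, limit read from the data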;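 also: 0% = DMSO-treated cells and 100% = wells with medium but no cells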
KLF5 inh: inhibitors of KLF5 expression; DLD-1 KLF5 promoter-luciferase reporter, luminescence; inhibition, % at 5 µM; 290,000 tested, 0.23% active;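 active = inhibition above a per-plate limit of that plate's mean compound inhibition plus 3 SD, cut at about 60% in these data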;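 also: 0% = DMSO wells and 100% = LY294002 at 200 µM; higher means less KLF5 promoter-driven luciferase light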
KLF5 confirm: confirmation of KLF5 inhibitors; shares compounds with KLF5 inh; DLD-1 KLF5 promoter firefly luciferase reporter, luminescence; inhibition, % at 4 µM; 610 tested, 79% active; AID 1834;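 active = inhibition above a set limit taken from the earlier primary screen, cut at about 63% in these data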;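 also: 0% = DMSO wells and 100% = LY294002 at 200 µM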
IEC-6 tox: rat IEC-6 cytotoxicity, KLF5 inhibitor counter-screen. shares compounds with KLF5 inh. IEC-6 rat intestinal cells, viability luminescence. inhibition, % at 4 µM. 610 tested, 56% active. AID 1905; in the data active = inhibition above about 23%;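 also: cells exposed to compounds for 48 hours before viability read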
Jurkat NFkB conf: inhibitors of the PMA/ionomycin-induced NF-kB reporter in Jurkat cells, retest; shares compounds with Jurkat NFkB inh; Jurkat NF-kB luciferase, 16 h; inhibition, % at 4 µM; 2,700 tested, 27% active; AID 435020;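 active = inhibition reaching about 45% at 4 µM in either replicate, limit read from the data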;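 also: plate controls were PMA/ionomycin stimulated DMSO wells for no effect and unstimulated DMSO wells for full effect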
697 NFkB conf: inhibitors of the PMA/ionomycin-induced NF-kB reporter in 697 B cells, retest; shares compounds with 697 NFkB inh; 697 B-cell NF-kB luciferase, 16 h; inhibition, % at 4 µM; 2,000 tested, 35% active; AID 449746; in the data active = inhibition mostly above about 28%, no sharp cut-off; inactive = mostly below about 22%
Mdm2 MdmX conf: confirmation of human Mdm2/MdmX interaction inhibitors | inhibition, % at 8 µM | Mdm2-MdmX binding, luminescent assay | shares compounds with Mdm2-MdmX inh | AID 489028 | 10,000 tested, 55% active; in the data active = inhibition above about 40%
Full FLuc ctr: counter-screen for Mdm2/MdmX inhibitors: full-length luciferase; shares compounds with Mdm2-MdmX inh; SaOS-2 full-length luciferase counterscreen, luminescence; inhibition, % at 8 µM; 6,200 tested, 77% active; AID 504607;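 active = mean inhibition at 8 µM reaching about 37%, which flags the compound as non-specific, limit read from the data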;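 also: p53-null SaOS-2 cells with luciferase driven by a doxycycline-inducible promoter; compound on cells about two nights before reading with doxycycline added after day one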
Numbers without * were called inactive; i = inactive; ? = inconclusive; . = no result shown.

SMILES	697 NFkB inh	Jurkat NFkB inh	aSyn UTR inh	Mdm2-MdmX inh	Gli-Sufu antag	KLF5 inh	KLF5 confirm	IEC-6 tox	Jurkat NFkB conf	Mdm2 MdmX conf	Full FLuc ctr	others
Cc1ccc(N=Cc2sc(O)c3ccccc23)cc1	-257	-197	-237	-262	-54	-116	.	.	14	.	.	697 NFkB conf=-35
C/C(=N\NC(=O)c1c(C)nc2ccccn12)c1ccc(O)cc1O	-11	29	84*	74*	16	69*	84*	39*	.	78*	34
CCOc1ccc(/C=N/Nc2ccc(Cl)nn2)c(O)c1	-15	5	34	54*	15	82*	31	-2	.	38	58*
COc1ccc(OC)c(S(=O)(=O)N2CCCC(C(=O)N3CCCCCC3)C2)c1 (stereo not given)	2	4	14	-1	-2	-24	.	.	.	.	.
N#Cc1ccc(NC(=O)COC(=O)c2cccnc2Cl)cc1	-4	12	.	-51	-7	.	.	.	.	.	.
COc1ccc(N/C=C/C(=O)c2cc(OC)c(OC)c(OC)c2)cc1	-4	35	?	68*	35	68*	73*	57*	.	60*	57*
COc1ccc(Oc2nc(-c3ccccn3)ncc2OC)cc1	11	5	2	16	-2	-29	.	.	.	.	.
O=C(Nc1ccccc1)Nc1nnc(Cc2ccc(F)cc2)s1	6	-11	-33	7	5	9	.	.	.	.	.
CC(=O)c1cccc(NC(=O)COC(=O)[C@@H](NC(=O)OCc2ccccc2)C(C)C)c1	8	-8	-7	19	-9	-3	.	.	.	.	.
CCOc1ccc(NC(=O)Nc2cccn(Cc3ccccc3)c2=O)cc1	-27	-2	-43	7	-4	-41	.	.	.	.	.
Cc1ccccc1C(=O)NNC(=O)C1CC(=O)N(c2ccc3c(c2)OCCO3)C1 (stereo not given)	-3	8	.	1	0	.	.	.	.	.	.
Cc1nc(SCC(=O)Nc2nc3ccccc3s2)c(C#N)c(C)c1C	33	90*	100*	100*	90*	96*	108*	27*	89*	100*	53*
CCC(=O)N(C1=C(NC)C(=O)c2ccccc2C1=O)C(C)C	52*	35	-1	-30	-4	76*	15	4	.	.	.	697 NFkB conf=47*
CCCCCCCCCCn1ccc(=N)cc1	-25	75*	106*	85*	88*	86*	70*	62*	75*	90*	51*
Cc1ccc(OCC(=O)NCc2n[nH]c(=O)c3ccccc23)cc1	12	-11	17	6	12	.	.	.	.	.	.
CC(C)(CO)NC(=O)c1ccc2nc(Cc3cccc(Cl)c3)oc2c1	-44	-30	-102	-15	-2	-45	.	.	.	.	.
Cc1cnc(NC(=O)c2nn(C)cc2[N+](=O)[O-])s1	21	24	-43	35	2	-13	.	.	.	.	.
Cc1conc1NC(c1cccs1)c1ccc2cccnc2c1O (stereo not given)	-10	18	66*	63*	.	70*	23	5	.	50*	32
CCOC(=O)c1ccc2[nH]c3c(c2c1)CCCC3C(=O)OCC (stereo not given)	25	1	-20	19	-16	14	.	.	.	.	.
COc1ccc(OC)c(C2C3=C(COC3=O)Nc3cc4c(cc32)OCO4)c1 (stereo not given)	43*	77*	89*	55*	14	88*	92*	82*	42	68*	125*	697 NFkB conf=39*
CCOc1ccc(NC(=O)CN(C)CC(=O)Nc2ccc(F)c(F)c2F)cc1OCC	-1	-14	-8	9	-1	-11	.	.	.	.	.
O=[N+]([O-])c1ccc(O)c(-c2cc(C(F)(F)F)nc(-c3ccccc3)n2)c1	i	45	90*	95*	88*	82*	86*	41*	.	99*	52*	697 NFkB conf=-460
O=C(/C=C/c1ccccc1)Nc1cccc(C(=O)O)c1	82*	82*	95*	68*	-80	102*	101*	1	76*	64*	20	697 NFkB conf=79*
CC(=O)c1ccc(OCCCC(=O)N2CCN(S(=O)(=O)c3ccc(C(C)C)cc3)CC2)cc1	-15	23	1	-1	20	.	.	.	.	.	.
COc1ccc(NC(=O)Cc2ccc(C)c(C)c2)cc1S(=O)(=O)N1CCCCC1	-23	-6	.	26	1	.	.	.	.	.	.
SMILES	697 NFkB inh	Jurkat NFkB inh	aSyn UTR inh	Mdm2-MdmX inh	Gli-Sufu antag	KLF5 inh	KLF5 confirm	IEC-6 tox	Jurkat NFkB conf	Mdm2 MdmX conf	Full FLuc ctr	others
Cc1ccc2nc(NC(=O)c3ccccn3)sc2c1	-126	34	111*	100*	78*	65*	87*	98*	.	90*	56*
Oc1ccc(CN2CCc3ccccc3C2)c2cccnc12	-3	37	103*	51*	84*	71*	63*	19	.	78*	24
CSc1nc(N(C)NC(=O)c2ccc(Cl)cc2)c2ccccc2n1	-23	43	93*	62*	25	65*	75*	64*	.	56*	88*
Cc1cc(C(=O)CCC(=O)Nc2ncccc2O)c(C)s1	-13	-13	-45	-14	-21	.	.	.	.	.	.
COc1ccc(/C=C2\SC(=S)N(CCCC(=O)Nc3ccc(C(=O)O)cc3)C2=O)cc1OC	26	-20	19	8	4	-12	.	.	.	.	.
CC(C)CC(=O)NC(c1cccs1)c1ccc2cccnc2c1O (stereo not given)	-22	29	74*	72*	72*	77*	86*	50*	.	85*	25
COc1ccccc1NC1=C(N2CCCCC2)C(=O)c2ccccc2C1=O	17	31	51	74*	12	80*	90*	20	.	46*	4
CCN(Cc1ccccc1)C(=O)Cn1c(=O)n(CC(=O)N2CCCCC2)c(=O)c2sccc21	6	2	8	-11	-2	-24	.	.	.	.	.
COc1ccc2nc(SCC(=O)NC3CCCC3)c(C)cc2c1	-26	50*	-48	47	36	71*	85*	16	31	.	.
